The record followed here is PubChem BioAssay (EPA / NIEHS).

Test [1] in a line: ATG_TAL_CIS: Attagene CIS-FACTORIAL HepG2 Assay for human TAL Basal Promoter (AID 2282966; active means hit-call score of the fitted dose curve at least 0.9, where 1 is the maximum; inactive means score below 0.9;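 further: background control endpoint measuring basal TAL promoter reporter mRNA not a specific factor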). Particulars: HepG2 Attagene cis-factorial TAL promoter reporter; actives raise or lower the signal. In a few lines: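 HepG2 cells were transiently transfected with promoter-driven multiplexed reporter units and dosed for 24 h. Reporter mRNA was measured by RT-PCR with capillary electrophoresis fluorescence; bidirectional fits used DMSO as baseline, serving as a background control.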

Test [2] can be described thus: ATG_TGFb_CIS: Attagene CIS-FACTORIAL HepG2 Assay for human Transforming Growth Factor (TGF) (AID 2282967; active means hit-call score of the fitted dose curve at least 0.9, where 1 is the maximum; inactive means score below 0.9). To be noted: HepG2 Attagene CIS TGFb reporter, mRNA transcription; actives raise or lower the signal. In a few lines: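 HepG2 cells transiently transfected with cis-promoter-driven multiplexed reporter units; 24 h compound exposure. Reporter mRNA measured by RT-PCR, 6-FAM labeling, HpaI digestion and capillary electrophoresis; bidirectional fit versus DMSO baseline.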

The nature of test [3]: ATG_VDRE_CIS: Attagene CIS-FACTORIAL HepG2 Assay for human Vitamin D Receptor Element (VDRE) (AID 2282968; active means hit-call score of the fitted dose curve at least 0.9, where 1 is the maximum; inactive means score below 0.9). Particulars: HepG2 VDRE cis-reporter transcription, actives raise or lower the signal. The procedure, abridged:
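HepG2 cells transiently transfected with cis-element reporter units, dosed 24 h; reporter mRNA measured by RT-PCR, 6-FAM labeling, HpaI digestion and capillary electrophoresis. Activity fitted bidirectionally against DMSO baseline.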

The target of test [4] is Nuclear receptor subfamily 1 group I member 3 (Homo sapiens) (UniProt Q14994). Put plainly: ATG_CAR_TRANS: Attagene TRANS-FACTORIAL HepG2 Assay for human Constitutive Androstane Receptor (CAR) (AID 2282969).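 Further: activators raise reporter mRNA above DMSO so AC50 marks induction.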 Particulars: HepG2 Attagene TRANS-FACTORIAL CAR reporter. The procedure, abridged:
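HepG2 cells transiently transfected with multiplexed GAL4-UAS reporter units expressing chimeric NR-Gal4 proteins; compound exposure 24 h. Reporter mRNA measured by RT-PCR, 6-FAM labelling, HpaI digestion and capillary electrophoresis; gain-of-signal fitted against DMSO baseline.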

The target in test [5] is Steroid hormone receptor ERR1 (Homo sapiens) (UniProt P11474). Put plainly: ATG_ERRa_TRANS: Attagene TRANS-FACTORIAL HepG2 Assay for human Estrogen-Related Receptor alpha (ERRa) (AID 2282971). Particulars: HepG2 Attagene TRANS reporter, ERRa transactivation. In a few lines:
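HepG2 cells transiently transfected with multiplexed GAL4-UAS reporter units reading chimeric ERRa-Gal4 activity; 24 h compound exposure. Reporter mRNA measured by RT-PCR, 6-FAM labelling, HpaI digest and capillary electrophoresis; gain of signal fitted versus DMSO baseline.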

Test [6] addresses X-box-binding protein 1 (Homo sapiens) (UniProt P17861). Put plainly: ATG_Xbp1_CIS: Attagene CIS-FACTORIAL HepG2 Assay for human X-box Binding Protein 1 (XBP1) (AID 2282972; active means hit-call score of the fitted dose curve at least 0.9, where 1 is the maximum; inactive means score below 0.9). To be noted: HepG2 XBP1 cis-element reporter, Attagene multiplex; actives raise or lower the signal. The procedure, abridged:
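HepG2 cells transiently transfected with cis-regulated multiple reporter transcription units; endogenous transcription factor activity measured 24 hours after chemical dosing. Reporter mRNA quantified by RT-PCR, 6-FAM primer extension, HpaI digestion and capillary electrophoresis; bidirectional fitting versus DMSO.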

The nature of test [7]: ATG_M_19_TRANS: Attagene TRANS-FACTORIAL HepG2 Assay for M19 Transcription Factor (Internal Marker) (AID 2282974). Particulars: HepG2 Attagene TRANS-FACTORIAL M19 internal marker reporter. In a few lines:
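Transfected HepG2 (GAL4-UAS MRTUs), 24 h compound, TriZol RNA, DNase-treated RT, reporter PCR, FAM label, HpaI digest, CE fluorescence; gain vs DMSO.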

Test [8] is described as follows: ATG_GAL4_TRANS: Attagene TRANS-FACTORIAL HepG2 Assay for GAL4 (Internal Marker) (AID 2282976). To be noted: HepG2 Attagene TRANS GAL4 internal marker reporter. In a few lines: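 HepG2 cells transiently transfected with multiplexed GAL4-UAS reporter constructs were dosed for 24 h. Reporter mRNA was measured by RT-PCR, 6-FAM primer extension, HpaI digestion and capillary electrophoresis, and gain of signal was fitted relative to DMSO.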

Test [9] deals with Glucocorticoid receptor (Homo sapiens) (UniProt P04150). Put plainly: ATG_GR_TRANS: Attagene TRANS-FACTORIAL HepG2 Assay for human Glucocorticoid Receptor (GR) (AID 2282978).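 Further: activators score as hits since higher reporter transcript over DMSO is fitted.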 Particulars: HepG2 Attagene TRANS GR reporter, mRNA transcription. In a few lines: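 After 24 h incubation with test chemical, transfected HepG2 cells were lysed for RNA; reporter cDNA was amplified, FAM-labelled, HpaI-digested and sized on a capillary analyser. Signal gain relative to DMSO was scored.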

The target of test [10] is Bile acid receptor (Homo sapiens) (UniProt Q96RI1). Put plainly: ATG_FXR_TRANS: Attagene TRANS-FACTORIAL HepG2 Assay for Farnesoid X Receptor (FXR) (AID 2282979).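 Further: hits raise reporter mRNA above DMSO so AC50 marks FXR activation.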 To be noted: HepG2 Attagene TRANS FXR-GAL4 reporter transcription. In a few lines:
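HepG2 cells transiently transfected with reporter constructs in which a chimeric FXR-GAL4 protein drives a GAL4-UAS reporter; 24 h compound exposure. Reporter mRNA measured by RT-PCR, FAM labelling, HpaI digestion and capillary electrophoresis; gain-of-signal versus DMSO.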

Test [11] has as its target Oxysterols receptor LXR-alpha (Homo sapiens) (UniProt Q13133). Put plainly: ATG_LXRa_TRANS: Attagene TRANS-FACTORIAL HepG2 Assay for human Liver X Receptor alpha (LXRa) (AID 2282980). Particulars: HepG2 Attagene TRANS reporter, LXRa transactivation. The procedure, abridged: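 HepG2 cells were transiently transfected with multiplexed reporter units driven by chimeric LXRa–GAL4 fusion proteins, then dosed for 24 h. Reporter mRNA was quantified by RT-PCR, fluorescent labelling and capillary electrophoresis; gain of signal fitted against DMSO baseline.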

Test [12] addresses Oxysterols receptor LXR-beta (Homo sapiens) (UniProt P55055). Put plainly: ATG_LXRb_TRANS: Attagene TRANS-FACTORIAL HepG2 Assay for human Liver X Receptor beta (LXRb) (AID 2282981). To be noted: HepG2 Attagene TRANS GAL4-LXRb reporter, mRNA. The procedure, abridged: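 HepG2 cells transiently transfected with multiple reporter transcription units carrying chimeric NR-Gal4 proteins acting on GAL4-UAS reporters; compound exposure 24 h. Reporter mRNA quantified by RT-PCR, 6-FAM labelling, HpaI digestion and capillary electrophoresis; gain of signal versus DMSO.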

Test [13] can be described thus: ATG_M_06_TRANS: Attagene TRANS-FACTORIAL HepG2 Assay for M06 Transcription Factor (Internal Marker) (AID 2282983).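 Further: reporter transcript level by RT-PCR then capillary electrophoresis fluorescence.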 To be noted: HepG2 Attagene TRANS M06 internal marker reporter. The procedure, abridged: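 HepG2 cells transiently transfected with multiplexed GAL4-UAS reporter transcription units; after 24 h compound exposure, reporter mRNA measured by RT-PCR, FAM-labelled primer extension, HpaI digestion and capillary electrophoresis. Gain-of-signal fitted versus DMSO baseline; background control readout.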

Test [14] is described as follows: ATG_M_32_TRANS: Attagene TRANS-FACTORIAL HepG2 Assay for M32 Transcription Factor (Internal Marker) (AID 2282984). To be noted: HepG2 Attagene TRANS M32 internal marker reporter. The procedure, abridged:
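HepG2 cells transiently transfected with multiple GAL4-UAS reporter transcription units, dosed for 24 hours; reporter mRNA quantified by RT-PCR, 6-FAM primer extension, HpaI digestion and capillary electrophoresis. Gain-of-signal fitted versus DMSO baseline; internal background-control marker.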

Test [15] concerns the target Nuclear receptor subfamily 4 group A member 2 (Homo sapiens) (UniProt P43354). Put plainly: ATG_NURR1_TRANS: Attagene TRANS-FACTORIAL HepG2 Assay for human Nuclear Receptor Related Protein 1 (NURR1) (AID 2282985). To be noted: HepG2 Attagene TRANS reporter, mRNA readout. The procedure, abridged: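 HepG2 cells transiently transfected with GAL4-UAS reporter units and chimeric NR-Gal4 constructs; chemical exposure 24 h. Reporter mRNA quantified by RT-PCR, fluorescent labelling and capillary electrophoresis; gain of signal fitted relative to DMSO baseline.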

Test [16] has as its target Transcriptional activator Myb (Homo sapiens) (UniProt P10242). Put plainly: ATG_Myb_CIS: Attagene CIS-FACTORIAL HepG2 Assay for human Myeloblastosis (Myb) Proto-Oncogene Transcription Factor (AID 2282986; active means hit-call score of the fitted dose curve at least 0.9, where 1 is the maximum; inactive means score below 0.9). Particulars: HepG2 Attagene CIS-FACTORIAL Myb reporter transcription; actives raise or lower the signal. In a few lines:
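After 24 h of compound dosing, total RNA from transfected HepG2 cells is reverse-transcribed and the reporter sequences amplified, labeled and separated by capillary electrophoresis. Values come from bidirectional fitting against DMSO.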

Test [17] deals with Nuclear respiratory factor 1 (Homo sapiens) (UniProt Q16656). Put plainly: ATG_NRF1_CIS: Attagene CIS-FACTORIAL HepG2 Assay for human Nuclear Respiratory Factor 1 (NRF1) Orphan Gene (AID 2282987; active means hit-call score of the fitted dose curve at least 0.9, where 1 is the maximum; inactive means score below 0.9). Particulars: HepG2 NRF1 cis-element reporter, Attagene multiplex; actives raise or lower the signal. In a few lines:
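Measured: fluorescent reporter-specific RT-PCR products from transfected HepG2 cells, separated by capillary electrophoresis. Exposure lasted 24 h. Analysis used bidirectional curve fitting with DMSO as negative control.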

Test [18] in a line: ATG_NFI_CIS: Attagene CIS-FACTORIAL HepG2 Assay for human Nuclear Factor I (NFI) (AID 2282989; active means hit-call score of the fitted dose curve at least 0.9, where 1 is the maximum; inactive means score below 0.9). To be noted: HepG2 cis-regulatory reporter, NFI response element transcription; actives raise or lower the signal. In a few lines: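 HepG2 cells transiently transfected with cis-element-driven multiplexed reporter transcription units, dosed for 24 h. Reporter mRNA quantified by RT-PCR, fluorescent labelling, HpaI digestion and capillary electrophoresis; bidirectional fit versus DMSO baseline.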

For test [19], the target named is Hepatocyte nuclear factor 4-alpha (Homo sapiens) (UniProt P41235). Put plainly: ATG_HNF4a_TRANS: Attagene TRANS-FACTORIAL HepG2 Assay for human Hepatocyte Nuclear Factor 4 alpha (HNF4a) (AID 2282982). Particulars: HepG2 HNF4a transactivation reporter, mRNA readout. The procedure, abridged:
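HepG2 cells transiently transfected with multiplexed GAL4-UAS reporter units responsive to chimeric NR-GAL4 proteins; compound exposure 24 h. Reporter mRNA quantified by RT-PCR, 6-FAM labelling, HpaI digestion and capillary electrophoresis; gain of signal versus DMSO baseline.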

Values joined by “and” are separate entries in the source; they are usually repeats but may differ in a detail not shown here. Equal entries are not always repeated. Results filed as inconclusive are left out. Active and inactive are the calls of the source. How the source made its calls, unless noted: active means hit-call score of the fitted dose curve at least 0.9, where 1 is the maximum; inconclusive means response in the unintended direction; inactive means score below 0.9.

The AC50 is the concentration giving half of the maximal activity seen.

Sequence of Glucocorticoid receptor (Homo sapiens) (P04150 whole entry, looked up): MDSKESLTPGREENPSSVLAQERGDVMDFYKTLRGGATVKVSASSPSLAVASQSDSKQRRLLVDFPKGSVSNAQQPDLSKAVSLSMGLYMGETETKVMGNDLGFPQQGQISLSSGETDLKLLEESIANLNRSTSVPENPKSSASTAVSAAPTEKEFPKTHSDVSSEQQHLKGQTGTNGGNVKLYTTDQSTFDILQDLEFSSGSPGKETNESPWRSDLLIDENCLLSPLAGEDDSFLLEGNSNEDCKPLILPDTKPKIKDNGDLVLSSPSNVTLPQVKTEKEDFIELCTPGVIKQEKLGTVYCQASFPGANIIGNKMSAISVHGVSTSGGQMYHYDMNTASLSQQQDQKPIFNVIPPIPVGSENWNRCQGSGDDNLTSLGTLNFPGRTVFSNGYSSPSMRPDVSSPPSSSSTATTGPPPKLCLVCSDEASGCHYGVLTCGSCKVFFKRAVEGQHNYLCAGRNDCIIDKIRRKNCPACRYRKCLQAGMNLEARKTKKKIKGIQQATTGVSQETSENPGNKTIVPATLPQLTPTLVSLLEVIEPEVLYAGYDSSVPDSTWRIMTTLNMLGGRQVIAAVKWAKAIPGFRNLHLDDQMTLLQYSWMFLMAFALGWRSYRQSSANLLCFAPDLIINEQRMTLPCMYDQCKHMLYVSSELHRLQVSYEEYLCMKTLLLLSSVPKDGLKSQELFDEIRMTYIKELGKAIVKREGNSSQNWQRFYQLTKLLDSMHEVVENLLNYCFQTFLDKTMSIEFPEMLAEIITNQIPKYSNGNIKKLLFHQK
Sequence of Hepatocyte nuclear factor 4-alpha (Homo sapiens) (P41235 whole entry, looked up, the tested form may be a part): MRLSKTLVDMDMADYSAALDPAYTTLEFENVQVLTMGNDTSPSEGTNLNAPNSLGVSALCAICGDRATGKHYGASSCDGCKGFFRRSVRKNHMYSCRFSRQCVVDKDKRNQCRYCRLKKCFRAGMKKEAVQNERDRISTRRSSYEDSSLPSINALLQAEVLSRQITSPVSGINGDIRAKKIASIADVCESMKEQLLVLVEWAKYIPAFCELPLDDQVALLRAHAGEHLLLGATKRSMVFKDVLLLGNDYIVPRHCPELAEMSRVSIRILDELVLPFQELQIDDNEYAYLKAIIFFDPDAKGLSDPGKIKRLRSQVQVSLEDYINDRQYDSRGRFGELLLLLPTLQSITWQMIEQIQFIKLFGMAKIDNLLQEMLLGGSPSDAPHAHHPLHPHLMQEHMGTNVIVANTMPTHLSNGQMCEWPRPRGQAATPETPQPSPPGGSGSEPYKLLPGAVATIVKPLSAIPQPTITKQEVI
Sequence of Transcriptional activator Myb (Homo sapiens) (P10242 whole entry, looked up): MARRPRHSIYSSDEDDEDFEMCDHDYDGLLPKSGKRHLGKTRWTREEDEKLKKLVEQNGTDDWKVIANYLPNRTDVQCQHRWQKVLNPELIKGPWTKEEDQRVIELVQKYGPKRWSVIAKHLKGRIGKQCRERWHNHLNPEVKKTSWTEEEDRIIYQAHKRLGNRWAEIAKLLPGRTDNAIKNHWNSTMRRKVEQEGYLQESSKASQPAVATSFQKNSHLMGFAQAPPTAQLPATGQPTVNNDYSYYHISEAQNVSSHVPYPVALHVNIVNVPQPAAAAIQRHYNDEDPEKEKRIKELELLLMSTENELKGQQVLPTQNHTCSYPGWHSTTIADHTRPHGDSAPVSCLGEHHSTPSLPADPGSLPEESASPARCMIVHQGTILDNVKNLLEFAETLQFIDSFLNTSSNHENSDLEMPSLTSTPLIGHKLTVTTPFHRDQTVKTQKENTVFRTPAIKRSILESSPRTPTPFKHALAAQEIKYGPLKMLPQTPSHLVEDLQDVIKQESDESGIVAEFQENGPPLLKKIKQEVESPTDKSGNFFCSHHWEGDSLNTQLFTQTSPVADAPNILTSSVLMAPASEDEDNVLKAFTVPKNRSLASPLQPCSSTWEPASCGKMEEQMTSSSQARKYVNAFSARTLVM
Sequence of Nuclear receptor subfamily 1 group I member 3 (Homo sapiens) (Q14994 whole entry, looked up, the tested form may be a part): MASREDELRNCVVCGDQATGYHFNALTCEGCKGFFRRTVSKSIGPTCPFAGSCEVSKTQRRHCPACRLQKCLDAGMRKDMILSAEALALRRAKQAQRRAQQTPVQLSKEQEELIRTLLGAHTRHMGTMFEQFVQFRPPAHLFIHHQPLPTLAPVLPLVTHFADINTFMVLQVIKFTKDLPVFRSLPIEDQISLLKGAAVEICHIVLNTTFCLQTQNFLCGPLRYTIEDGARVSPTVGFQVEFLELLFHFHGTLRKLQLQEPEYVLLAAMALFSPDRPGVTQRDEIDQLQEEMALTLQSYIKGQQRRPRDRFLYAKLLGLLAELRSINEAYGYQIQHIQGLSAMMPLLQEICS
Sequence of Oxysterols receptor LXR-alpha (Homo sapiens) (Q13133 whole entry, looked up, the tested form may be a part): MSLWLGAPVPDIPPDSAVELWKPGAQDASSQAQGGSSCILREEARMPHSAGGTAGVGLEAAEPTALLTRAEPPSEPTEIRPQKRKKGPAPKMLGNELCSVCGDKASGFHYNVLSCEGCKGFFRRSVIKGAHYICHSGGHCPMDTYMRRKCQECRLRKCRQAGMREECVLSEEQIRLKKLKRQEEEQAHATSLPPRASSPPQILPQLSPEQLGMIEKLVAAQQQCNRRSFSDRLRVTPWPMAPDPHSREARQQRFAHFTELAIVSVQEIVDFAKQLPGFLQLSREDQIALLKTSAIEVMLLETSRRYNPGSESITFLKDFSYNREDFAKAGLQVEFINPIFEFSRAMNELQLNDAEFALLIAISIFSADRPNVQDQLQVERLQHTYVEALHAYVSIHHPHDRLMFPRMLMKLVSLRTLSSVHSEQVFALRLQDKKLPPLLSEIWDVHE
Sequence of X-box-binding protein 1 (Homo sapiens) (P17861 whole entry, looked up): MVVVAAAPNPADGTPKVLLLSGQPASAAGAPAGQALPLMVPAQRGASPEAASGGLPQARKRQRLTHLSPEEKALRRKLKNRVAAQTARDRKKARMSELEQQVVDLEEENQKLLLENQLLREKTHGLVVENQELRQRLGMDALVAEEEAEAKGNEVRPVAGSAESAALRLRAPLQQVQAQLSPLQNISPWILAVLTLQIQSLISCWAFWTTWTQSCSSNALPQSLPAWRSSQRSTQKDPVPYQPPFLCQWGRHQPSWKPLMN
Sequence of Nuclear receptor subfamily 4 group A member 2 (Homo sapiens) (P43354 whole entry, looked up, the tested form may be a part): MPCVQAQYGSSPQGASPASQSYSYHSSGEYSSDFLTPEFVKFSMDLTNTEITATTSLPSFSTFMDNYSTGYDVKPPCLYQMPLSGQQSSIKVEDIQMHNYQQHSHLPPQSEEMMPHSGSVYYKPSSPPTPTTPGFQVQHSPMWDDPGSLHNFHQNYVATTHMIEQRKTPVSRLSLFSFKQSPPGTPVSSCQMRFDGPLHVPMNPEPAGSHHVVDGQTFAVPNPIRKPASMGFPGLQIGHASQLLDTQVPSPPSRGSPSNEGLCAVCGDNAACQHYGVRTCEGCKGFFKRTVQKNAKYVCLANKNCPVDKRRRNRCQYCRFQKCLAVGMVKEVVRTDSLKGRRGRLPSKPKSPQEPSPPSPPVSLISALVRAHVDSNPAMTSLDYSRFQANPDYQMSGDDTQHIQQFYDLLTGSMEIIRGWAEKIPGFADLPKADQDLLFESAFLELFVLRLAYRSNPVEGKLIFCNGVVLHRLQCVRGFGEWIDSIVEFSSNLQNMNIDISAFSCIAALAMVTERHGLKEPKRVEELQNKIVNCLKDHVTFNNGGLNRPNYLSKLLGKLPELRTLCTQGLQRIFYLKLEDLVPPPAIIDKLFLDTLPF
Sequence of Bile acid receptor (Homo sapiens) (Q96RI1 whole entry, looked up, the tested form may be a part): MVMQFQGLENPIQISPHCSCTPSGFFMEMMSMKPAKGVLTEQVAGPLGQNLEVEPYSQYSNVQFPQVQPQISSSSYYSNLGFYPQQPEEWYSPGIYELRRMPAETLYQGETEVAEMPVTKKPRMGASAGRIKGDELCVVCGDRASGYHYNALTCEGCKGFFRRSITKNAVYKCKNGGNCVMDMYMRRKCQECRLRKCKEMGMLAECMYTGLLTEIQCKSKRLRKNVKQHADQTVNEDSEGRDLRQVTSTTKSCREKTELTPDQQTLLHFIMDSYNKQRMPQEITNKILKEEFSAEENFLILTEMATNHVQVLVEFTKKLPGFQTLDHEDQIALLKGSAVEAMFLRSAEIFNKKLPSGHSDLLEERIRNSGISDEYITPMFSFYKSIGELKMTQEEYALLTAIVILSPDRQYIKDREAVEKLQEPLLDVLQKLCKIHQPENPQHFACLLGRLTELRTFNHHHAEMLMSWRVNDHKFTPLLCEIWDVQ
Sequence of Nuclear respiratory factor 1 (Homo sapiens) (Q16656 whole entry, looked up): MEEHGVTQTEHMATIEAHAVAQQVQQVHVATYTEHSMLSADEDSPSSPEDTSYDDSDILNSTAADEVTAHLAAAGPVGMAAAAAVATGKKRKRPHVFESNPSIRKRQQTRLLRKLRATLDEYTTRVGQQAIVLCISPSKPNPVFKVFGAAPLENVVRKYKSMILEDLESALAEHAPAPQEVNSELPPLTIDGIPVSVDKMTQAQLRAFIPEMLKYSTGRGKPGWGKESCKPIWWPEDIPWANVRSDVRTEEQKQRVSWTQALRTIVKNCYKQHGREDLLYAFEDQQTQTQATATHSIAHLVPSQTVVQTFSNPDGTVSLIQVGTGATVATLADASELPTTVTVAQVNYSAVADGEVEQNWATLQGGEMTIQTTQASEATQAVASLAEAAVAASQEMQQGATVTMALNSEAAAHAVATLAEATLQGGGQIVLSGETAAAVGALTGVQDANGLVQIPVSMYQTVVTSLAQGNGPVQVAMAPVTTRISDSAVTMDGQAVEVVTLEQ
Sequence of Steroid hormone receptor ERR1 (Homo sapiens) (P11474 whole entry, looked up, the tested form may be a part): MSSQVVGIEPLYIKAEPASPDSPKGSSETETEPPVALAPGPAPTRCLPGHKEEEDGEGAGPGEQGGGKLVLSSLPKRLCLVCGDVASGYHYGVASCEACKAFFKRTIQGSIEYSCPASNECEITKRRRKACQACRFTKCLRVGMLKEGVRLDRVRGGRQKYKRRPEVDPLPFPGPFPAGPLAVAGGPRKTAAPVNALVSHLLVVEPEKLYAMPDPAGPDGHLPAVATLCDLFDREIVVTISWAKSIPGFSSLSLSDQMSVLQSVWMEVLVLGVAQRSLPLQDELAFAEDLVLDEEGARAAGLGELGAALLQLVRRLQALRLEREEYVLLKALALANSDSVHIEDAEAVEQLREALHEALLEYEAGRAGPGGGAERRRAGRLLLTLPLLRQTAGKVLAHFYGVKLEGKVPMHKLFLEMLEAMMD

In the case of `FC(F)(F)C(F)(F)C(F)(F)C(F)(F)C(F)(F)C(F)(F)I`, the molecule was called inactive in [1], in test [2], in [3], in test [4], in [5] and in [6]. Moreover, the molecule was called inactive in test [7], in test [8], in test [9], in [10], in test [11] and in test [12]. Further, the call in [13], in test [14], in test [15], in test [16], in [17] and in [18] was inactive.
As for `CC(C)CC(C)O` (configuration not stated), the result in test [1], in test [2], in test [3], in [4], in test [6] and in [7] was inactive. The outcome in test [8], in test [19], in test [16], in test [17] and in [18] was inactive.
As for `Cc1nc(-c2ccccn2)ncc1C(=O)Nn1cc(C)c2cc(F)ccc21`, the call in test [1], in test [2], in test [3], in test [4], in [5] and in [6] was inactive. In addition, the molecule was classed as inactive in test [7], in test [8], in [16], in test [17] and in [18].
For `OC(O)(C(F)C(O)(O)C(F)(F)F)C(F)(F)F`, the AC50 in test [1] was 51.9 µM (active) and 25.8 µM (active); in test [6] it was 61.9 µM (active) and 33 µM (active); in [15] it was 31.5 µM (active) and 19.1 µM (active); in test [17] it was 38.6 µM (active) and 72.7 µM (active); in test [18], 52.4 µM (active) and 51.5 µM (active). Also, the outcome in test [2], in test [3], in [4], in [5], in test [8] and in test [9] was inactive. Besides, the call in test [10], in [11], in test [19], in [13], in test [14] and in test [16] was inactive.
